We go through 88 compounds from article PMC4336329 (PLoS ONE, 2015).

Out of some 310,000 compounds screened, about 14,000 (4.5%) showed an effect of 50% or more. Effects have a minus sign here. Many of the other results were omitted from the sample, so strong results are more common in it than they were.
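Note: peak tail current of the secondary pulse compared with the same well before compound.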

Sequence of human ether-à-go-go-related gene (hERG) potassium channel (Q12809 whole entry, looked up): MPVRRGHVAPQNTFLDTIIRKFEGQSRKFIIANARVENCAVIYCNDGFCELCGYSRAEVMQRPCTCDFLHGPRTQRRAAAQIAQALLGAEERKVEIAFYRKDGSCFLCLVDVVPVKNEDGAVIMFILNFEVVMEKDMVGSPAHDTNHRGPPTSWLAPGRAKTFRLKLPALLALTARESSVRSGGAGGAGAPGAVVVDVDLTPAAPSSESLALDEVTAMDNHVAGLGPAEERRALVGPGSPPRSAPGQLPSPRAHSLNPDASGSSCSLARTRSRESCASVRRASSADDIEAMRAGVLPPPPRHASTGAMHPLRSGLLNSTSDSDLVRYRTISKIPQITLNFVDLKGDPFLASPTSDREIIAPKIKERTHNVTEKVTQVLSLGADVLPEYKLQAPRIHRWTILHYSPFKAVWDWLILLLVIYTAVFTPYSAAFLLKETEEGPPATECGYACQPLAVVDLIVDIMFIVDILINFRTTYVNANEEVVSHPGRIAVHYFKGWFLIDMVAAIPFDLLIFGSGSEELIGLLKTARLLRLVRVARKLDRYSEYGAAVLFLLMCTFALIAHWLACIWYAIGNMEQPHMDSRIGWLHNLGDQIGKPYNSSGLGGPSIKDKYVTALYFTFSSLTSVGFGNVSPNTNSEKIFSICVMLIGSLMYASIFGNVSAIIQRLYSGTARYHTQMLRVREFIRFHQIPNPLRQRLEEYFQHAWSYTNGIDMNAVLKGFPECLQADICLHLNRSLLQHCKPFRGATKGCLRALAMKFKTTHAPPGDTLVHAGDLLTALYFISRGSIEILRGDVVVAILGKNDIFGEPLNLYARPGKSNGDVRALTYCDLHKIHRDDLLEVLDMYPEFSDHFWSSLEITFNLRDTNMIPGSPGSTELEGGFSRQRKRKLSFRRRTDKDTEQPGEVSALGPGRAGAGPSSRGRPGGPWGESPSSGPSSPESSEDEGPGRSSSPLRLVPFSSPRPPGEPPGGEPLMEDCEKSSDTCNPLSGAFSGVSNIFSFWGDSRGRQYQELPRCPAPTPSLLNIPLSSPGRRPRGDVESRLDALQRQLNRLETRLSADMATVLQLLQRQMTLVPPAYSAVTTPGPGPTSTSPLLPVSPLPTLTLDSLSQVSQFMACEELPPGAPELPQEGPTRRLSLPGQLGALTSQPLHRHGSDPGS

This assay concerns the target human ether-à-go-go-related gene (hERG) potassium channel (human, UniProt Q12809). Kind of assay: primary screen, population patch clamp on CHO cells stably expressing hERG; higher = less effect of the substance.
Regarding `COc1ccc(S(=O)(=O)Cc2ccc(C(=O)N3CCN(c4cc(Cl)ccc4C)CC3)o2)cc1`, the “hERG current change (%, negative = inhibition) at 10uM” value is reported as 9.01%. Under `COCc1ccc(CN2CCC(C(=O)Nc3cccc(-c4cscn4)c3)CC2)o1` stands -18.9%; under `O=C(O)CCC(=O)N1CCN(c2nc(-c3ccccc3)c3cc(Br)ccc3n2)CC1`, 3.79%.

As for `O=c1[nH]c(=O)n(CCC2=CCCCC2)c(O)c1/C=N/N1CCOCC1`, the “hERG current change (%, negative = inhibition) at 10uM” value is recorded as -21.6%. Consider `CC(C)NC(=O)CSCc1ccccc1Cl`, for which the “hERG current change (%, negative = inhibition) at 10uM” value is reported as 12.9%. Under `CC(NC(=O)c1cc(S(=O)(=O)N2CCCC2)ccc1Cl)c1ccccn1` (stereo not shown) stands 18.1%. Under `C/C(=N/NS(=O)(=O)c1ccc(C)cc1)c1ccc(NC(=O)C(F)(F)F)cc1` stands 10.7%; under `COCCn1cc(C(=O)c2cc(Br)ccc2O)cc(C#N)c1=O`, 2.45%. In the case of `Cc1ccc(C(=O)NCCNC(=O)CN2CCCC2)cc1`, the “hERG current change (%, negative = inhibition) at 10uM” value is listed as 5.16%.

In the case of `Brc1ccccc1OCCCCCN1CCCC1`, the “hERG current change (%, negative = inhibition) at 10uM” value was -33.9%.

`O=C(C1CCCN(c2ncnc3c2nc2n3CCCCC2)C1)N1CCN(c2cccc(Cl)c2)CC1` (stereo not shown): the “hERG current change (%, negative = inhibition) at 10uM” value was -72.8%. Under `CCOC(=O)c1c(C)nsc1NC(=O)c1ccco1` stands -4.79%; under `C=CCNC(=O)c1c2c(nc3ccccc13)-c1ccccc1CC2`, -46.4%; under `COc1cccc(CCNC(=O)C2CCCN(c3ncnc4c3nc3n4CCCCC3)C2)c1OC` (stereo not shown), -74.7%. Regarding `Oc1c(C(c2ccco2)N2CCC3(CC2)OCCO3)sc2ncnn12` (stereo not shown), the “hERG current change (%, negative = inhibition) at 10uM” value was 1.38%. Take `Clc1ccc(-c2nc(/C=N/N3CCOCC3)c3ccccn23)cc1`: the “hERG current change (%, negative = inhibition) at 10uM” value is -5.18%. Consider `CCC(C)c1ccc(S(=O)(=O)N2CCN(C(C)CC(=O)O)CC2)cc1` (stereo not shown), for which the “hERG current change (%, negative = inhibition) at 10uM” value is on record as 3.41%. For `CCOc1ccc(NC(=O)CSc2cn[nH]n2)cc1`, the “hERG current change (%, negative = inhibition) at 10uM” value is 3.89%. Consider `CCN1CCN(C2=C(NS(=O)(=O)c3ccc(NC(C)=O)cc3)C(=O)c3ccccc3C2=O)CC1`, for which the “hERG current change (%, negative = inhibition) at 10uM” value was 7.39%.

In the case of `CCc1c(C)nc2cc(-c3cc(OC)cc(OC)c3)nn2c1N1CCCC1`, the “hERG current change (%, negative = inhibition) at 10uM” value worked out at -2.11%. In the case of `COc1ccc(-c2nc(CN3CCN(c4ncnc5ccccc45)CC3)c(C)o2)c(OC)c1`, the “hERG current change (%, negative = inhibition) at 10uM” value is given as -66.8%. Under `O=C(NC1CCN(Cc2ccccc2)CC1)c1ccccc1OCc1ccccc1Cl` stands -69.2%; under `O=C(CN1C(=O)c2cccc3cccc1c23)NCc1cccnc1`, 2.05%; under `COc1cc(NC(=O)c2cccnc2SC)cc(OC)c1`, 10.2%. `Cc1ccc(Nc2cc(C)nc(N3CCOCC3)n2)cc1`: the “hERG current change (%, negative = inhibition) at 10uM” value is 6.18%. Under `CCOCCCNC(=O)c1ccc(OC)c(OC2CCN(C(C)C)CC2)c1` stands 10.7%. Under `CCOc1ncccc1C(=O)NCCc1ccc(Cl)cc1` stands -5.75%. Under `COc1ccc(/C=N/Nc2nnc(Cc3ccc(OC)c(OC)c3)c(=O)[nH]2)cc1OC` stands 18.9%. On to `COC(CN1CCc2c(C)nc3c(C#N)cnn3c21)OC`, for which the “hERG current change (%, negative = inhibition) at 10uM” value is on record as 5.84%. Under `CCn1c(=O)cc(OCC(=O)Nc2ccccc2C#N)c2ccccc21` stands 6.06%. For `O=[N+]([O-])c1ccccc1/C=N/NC1=NS(=O)(=O)c2ccccc21`, the “hERG current change (%, negative = inhibition) at 10uM” value stood at -1.94%. For `CS(=O)(=O)NNC(=O)Cn1nnc(-c2cc(C(F)(F)F)cc(C(F)(F)F)c2)n1`, the “hERG current change (%, negative = inhibition) at 10uM” value is reported as 19.7%. Under `O=C(Nc1ccc(-n2cnnn2)cc1)C1CCC1` stands 11.3%. Under `O=C(Nc1cc(Cl)ccc1C(=O)O)c1ccc(CN2C(=O)c3ccccc3C2=O)cc1` stands 20.7%; under `Cc1ccc(-c2noc(CSc3nc(N)cc(N)n3)n2)cc1`, -4.24%; under `CC(=O)c1ccc(N2CCN(C(=O)/C=C/c3ccc(S(=O)(=O)N4CCOCC4)cc3)CC2)cc1`, -30.3%. With `O=C(c1cc(COc2c(F)cccc2F)on1)N1CCN(C2CCCCC2)CC1`, the “hERG current change (%, negative = inhibition) at 10uM” value was -52%. Under `O=C(CCN1C(=O)COc2ccccc21)NCCN1CCN(c2cccc(Cl)c2)CC1` stands -56.5%; under `COc1ccccc1CCC(=O)N(C)C1CCCN(Cc2ccccc2F)C1` (stereo not shown), -28%; under `N#C/C(=C/c1ccc(-c2ccccc2[N+](=O)[O-])o1)C(=O)NCCN1CCCCC1`, -69.1%. Under `CN(CC(=O)Nc1cccc(F)c1)C(=O)/C=C/c1cc(Br)ccc1OC(F)F` stands -54.8%. As for `COc1ccc(N=Cc2c(O)[nH]c3ccccc23)cc1`, the “hERG current change (%, negative = inhibition) at 10uM” value is 0.417%. Under `COc1ccc(-n2c3c(cc(C(=O)NNc4ccccc4C)c2=O)C(=O)CC(C)(C)C3)cc1` stands 17.7%; under `COc1ccccc1NS(=O)(=O)c1cccc(C(=O)N/N=C/c2ccc(N3CCOCC3)cc2)c1`, -8.32%; under `CCN1CCN(c2ncnc3sc(C(=O)Nc4ccccc4F)c(C)c23)CC1`, -67%. `COCCNS(=O)(=O)c1cc(C(=O)O)ccc1OC`: the “hERG current change (%, negative = inhibition) at 10uM” value stood at 15.9%. Under `CCOC(=O)c1c(-c2ccccc2)oc2cc(Br)c(O)cc12` stands 3.65%. On to `CCOC(=O)c1cnc2ccc(Cl)cc2c1NCCN(C)C`, for which the “hERG current change (%, negative = inhibition) at 10uM” value is reported as -22.8%. Under `Cc1cc(C(=O)Nc2c(F)c(F)c(F)c(F)c2F)n(-c2ccccc2)n1` stands -59.1%. Take `CCOCCCNC(=O)c1cc2c(s1)-c1ccccc1SC2`: the “hERG current change (%, negative = inhibition) at 10uM” value amounted to -5.28%. With `CCOc1cc(C(=O)N2CCC(CC3CC(c4ccc(Cl)cc4)=NO3)(C(=O)NCC3CCCCC3)CC2)cc(OCC)c1OCC` (stereo not shown), the “hERG current change (%, negative = inhibition) at 10uM” value was determined as 1.25%. Regarding `Cc1ccc(CN2CCc3c(OCC(=O)Nc4cc(C)ccc4C)cccc3C2=O)cc1`, the “hERG current change (%, negative = inhibition) at 10uM” value is recorded as 4.23%. Under `Cc1nc(C(F)(F)F)nc(Nc2ccc(Br)cc2)c1C#N` stands 12.2%. Under `Cc1ccc(S(=O)(=O)NCCC(=O)OCC(=O)NC(=O)c2cccn2C)cc1` stands -12.5%; under `FC(F)(F)C1=CC(c2ccc(Cl)cc2)=NCCN1`, -16.1%; under `Cc1onc(-c2c(F)cccc2Cl)c1C(=O)N1CCc2ccccc2C1`, -15.7%. Under `CCOc1ccc(Cn2c(C)nc([N+](=O)[O-])c2SCC(O)CCl)cc1[N+](=O)[O-]` (stereo not shown) stands -68.2%. Take `Cl.Fc1ccccc1COc1ccccc1CNCc1ccncc1`: the “hERG current change (%, negative = inhibition) at 10uM” value was -44%.

Turning to `Cc1ccc(OCCN2CCN(C)CC2)c([N+](=O)[O-])c1.O=C(O)C(=O)O`, the “hERG current change (%, negative = inhibition) at 10uM” value was 6%. With `C/C(=N\NC(=O)c1cc(-c2ccccc2C)nc2ccccc12)c1cccnc1`, the “hERG current change (%, negative = inhibition) at 10uM” value was -10.3%. On to `O=C(Nc1ccc(Cl)cc1)N1CCCN(Cc2ccccc2F)C1`, for which the “hERG current change (%, negative = inhibition) at 10uM” value was -26.3%. Under `CS(=O)(=O)c1ccc(Cl)c(NC(=O)c2cccc(N3C(=O)CCC3=O)c2)c1` stands 0.801%; under `COC(=O)c1cc(-c2c(-c3cc(OC)c(OC)c(OC)c3)noc2C)cc([N+](=O)[O-])c1`, -67.8%; under `O=C(c1cccc([N+](=O)[O-])c1)N1CCN(Cc2ccc3c(c2)OCO3)CC1`, -44.3%. Turning to `O=C(Nc1nc2ccccc2s1)c1cccc(S(=O)(=O)N2CCc3ccccc32)c1`, the “hERG current change (%, negative = inhibition) at 10uM” value is -7.03%. Under `COc1cc(CN2CCN(c3ccccc3F)CC2)cc(OC)c1O` stands -26.4%.

On to `COc1cc(C(C)=O)ccc1OCCN1CCC(Cc2ccccc2)CC1.O=C(O)C(=O)O`, for which the “hERG current change (%, negative = inhibition) at 10uM” value is given as -91%. Under `OCCOCCNc1ncnc2c1cnn2-c1ccccc1` stands 9.79%. Regarding `O=C(O)CCc1nc2ccccc2c(=O)[nH]1`, the “hERG current change (%, negative = inhibition) at 10uM” value came out at 38.7%. For the compound `O=C(NC1CCCC1)C(c1cc2c(cc1[N+](=O)[O-])OCO2)N1CCCC1` (stereo not shown), the “hERG current change (%, negative = inhibition) at 10uM” value was 20.6%. For the compound `O=C(CCNC(=O)C1CCN(S(=O)(=O)c2ccc(F)cc2)CC1)Nc1nccs1`, the “hERG current change (%, negative = inhibition) at 10uM” value was 15.5%. Under `C/C(=N/NC(=O)CNC(=O)c1ccco1)c1ccco1` stands 2.11%; under `CN(c1ccccc1)S(=O)(=O)c1ccc(Cl)c(C(=O)OCC(=O)NCc2ccco2)c1`, -25%. Take `Cn1c(=O)c2ccccc2n(CC(=O)NC2CCCC2)c1=O`: the “hERG current change (%, negative = inhibition) at 10uM” value amounted to 9.82%.

Regarding `COc1ccc(/C=C(\NC(=O)/C=C/c2ccco2)C(=O)NCCc2nc3ccccc3[nH]2)cc1`, the “hERG current change (%, negative = inhibition) at 10uM” value is -56.6%. Under `CCOc1cc(N2CCOCC2)c(OCC)cc1NC(=O)C(C)(C)C` stands 17.4%; under `Cc1occc1-c1nc(-c2ccncc2)no1`, -10.4%; under `Cc1ccc(C(=O)N2CCC3(CC2)NCCc2[nH]cnc23)cc1`, -53.9%. `N#CCc1c(C#N)c(N)nc(N2CCN(S(=O)(=O)c3ccccc3)CC2)c1C#N`: the “hERG current change (%, negative = inhibition) at 10uM” value was determined as -0.357%.

Take `O=S(=O)(CCc1nc2ccccc2o1)c1ccc(Cl)cc1`: the “hERG current change (%, negative = inhibition) at 10uM” value is given as -7.14%. Under `CCOc1ccc(NC(=O)CN2CCN(Cc3c(F)cccc3F)CC2)cc1` stands -75.3%.

Consider `CCN(C(=O)CSc1nc2ccccc2c(=O)n1Cc1ccc(C)cc1)C1CCS(=O)(=O)C1` (stereo not shown), for which the “hERG current change (%, negative = inhibition) at 10uM” value is recorded as -71%. Turning to `O=C(COC(=O)c1ccc(O)cc1O)NNC(=O)c1cccs1`, the “hERG current change (%, negative = inhibition) at 10uM” value is 6.45%.

`CCN1CC(CNCc2cn(-c3ccc(OC)cc3)nc2-c2ccccc2Cl)CC1=O` (stereo not shown): the “hERG current change (%, negative = inhibition) at 10uM” value stood at -24.4%.

As to `CCOC(=O)c1c(CN(CC)CC)n(C)c2cc(Br)c(O)cc12.Cl`, the “hERG current change (%, negative = inhibition) at 10uM” value is -73.6%. Under `Cc1cc(-c2nn(-c3ccccc3F)cc2CN2CCN(c3ccncc3)CC2)c(C)s1` stands -94.3%. Under `COc1ccc(CCNS(=O)(=O)c2ccc3oc(C(=O)O)c(C)c3c2)cc1OC` stands 0.0936%; under `O=C(c1ccc(F)cc1)N1CCCC(N2CCN(Cc3ccc4c(c3)OCO4)CC2)C1` (stereo not shown), -22.2%.
